Source: PubChem BioAssay (Broad Institute)
The sample as a whole holds a higher share of hits than the screen did.
miR122 inh = miR-122 suppressors via Renilla sensor increase, primary screen, cell-based, Huh7 psiCHECK-miR122, Renilla luciferase, single point; 48 h; AID 623901, 2012; activation, % at 12.5 µM; 340,000 tested, 0.14% active;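 active = mean activation of 30% or more, with every replicate also reaching 30%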;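 also: 0% = median of neutral control wells and 100% = median of positive control wells; higher luciferase signal means stronger suppression of miR-122 activity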
Starred values were filed as active, the others as inactive.

SMILES | miR122 inh
COc1ccccc1-c1ccc2c(c1)O[C@H](CN(C)S(=O)(=O)c1ccc(C)cc1)[C@H](C)CN([C@H](C)CO)S2(=O)=O | -55.5
O=C(Nc1nc(-c2cc3ccccc3o2)cs1)c1ccc(S(=O)(=O)N2CCCC2)cc1 | 51.7*
COc1ccc(CN(C)C[C@@H]2Oc3c(NC(=O)C4CCCCC4)cccc3C(=O)N([C@H](C)CO)C[C@H]2C)cc1 | -98.0
CC(C)CC#Cc1cnc2c(c1)C(=O)N([C@H](C)CO)C[C@H](C)[C@H](CN(C)C(=O)NC1CCCC1)O2 | 5.6
COCC(=O)Nc1ccc2c(c1)C(=O)N(C)[C@@H]1CC[C@H](CC(=O)NCc3ccccc3F)O[C@H]1CO2 | 50.0*
COc1cccc(-c2cnc3c(c2)C(=O)N([C@H](C)CO)C[C@H](C)[C@H](CN(C)C(=O)Nc2ccccc2F)O3)c1 | 2.5
C[C@@H]1CN([C@@H](C)CO)C(=O)c2cc(C#Cc3ccccn3)cnc2O[C@@H]1CN(C)Cc1cccnc1 | 2.1
CCC(=O)Nc1ccc2c(c1)OC[C@H](C)N(C(=O)c1ccccc1F)C[C@H](C)[C@@H](OC)CN(C)C2=O | 2.3
C[C@H]1CN([C@@H](C)CO)S(=O)(=O)c2ccc(C#CCC3CCCC3)cc2O[C@@H]1CN(C)C(=O)CC1CC1 | -38.0
Cc1ccc(-c2cnc3c(c2)C(=O)N([C@H](C)CO)C[C@H](C)[C@H](CN(C)C(=O)c2ccncc2)O3)cc1 | -3.1
CO[C@H]1CN(C)C(=O)c2ccc(NC(=O)c3ccccc3)cc2OC[C@H](C)N(C)C[C@@H]1C | -5.3
Cc1ccc(C)c(CSc2nnc(-c3cccnc3)o2)c1 | -355.7
O=C(Cc1cccs1)Nc1ccc(S(=O)(=O)N2CCCCC2)cc1 | -131.7
Clc1ccc(CSc2nnc(-c3ccncc3)o2)c(Cl)c1 | 32.8*
C[C@H]1CN([C@@H](C)CO)S(=O)(=O)c2ccc(-c3cccc(C#N)c3)cc2O[C@H]1CN(C)C(=O)Nc1ccccc1F | -4.2
C[C@H]1CN([C@@H](C)CO)C(=O)c2cc(C#Cc3ccc(F)cc3)cnc2O[C@@H]1CN(C)C(=O)c1ccccc1F | 0.4
C[C@H](O)C#Cc1cnc2c(c1)C(=O)N([C@@H](C)CO)C[C@@H](C)[C@@H](CN(C)C(=O)CN(C)C)O2 | 1.5
C[C@@H]1CN([C@H](C)CO)C(=O)c2cc(-c3cccc(F)c3)cnc2O[C@H]1CN(C)Cc1cncnc1 | -4.6
C[C@@H]1CN([C@H](C)CO)C(=O)c2cc(-c3ccncc3)cnc2O[C@@H]1CN(C)C(=O)c1ccccc1F | 7.3
C[C@H](CO)N1C[C@H](C)[C@@H](CN(C)Cc2ccc(C(F)(F)F)cc2)Oc2c(NC(=O)c3cnccn3)cccc2C1=O | -113.9
CO[C@@H]1CN(C)C(=O)c2cc(NC(=O)Nc3ccccc3)ccc2OC[C@H](C)NC[C@H]1C | -2.3
C[C@@H]1CN([C@@H](C)CO)C(=O)c2cc(C#CC3CCCC3)cnc2O[C@H]1CN(C)C(=O)C1CCC1 | 1.2
C[C@H]1CN([C@@H](C)CO)C(=O)c2cccc(NC(=O)C3CC3)c2O[C@@H]1CN(C)Cc1ccc(C(F)(F)F)cc1 | -113.0
CCC(=O)Nc1ccc2c(c1)C(=O)N(C)C[C@H](OC)[C@H](C)CN(C(C)=O)[C@@H](C)CO2 | 0.3
COc1ccc(C(=O)N2C[C@H]3[C@@H](c4ccccc42)[C@@H](CO)N3C(=O)c2ccc(F)cc2)cc1 | -91.7
SMILES | miR122 inh
C[C@H]1CN([C@@H](C)CO)C(=O)c2cc(C#Cc3cccnc3)cnc2O[C@@H]1CN(C)S(C)(=O)=O | -1.4
Cn1c(-c2ccc(N)cc2)nc2ccccc21 | 36.0*
CNC[C@@H]1Oc2cc(C#C[C@H](C)O)ccc2S(=O)(=O)N([C@@H](C)CO)C[C@@H]1C | 4.7
CCC(=O)Nc1ccc2c(c1)OC[C@H](C)NC[C@H](C)[C@@H](OC)CN(C)C2=O | -6.2
Cc1ccc(-c2cnc3c(c2)C(=O)N([C@H](C)CO)C[C@H](C)[C@@H](CN(C)C(=O)Cc2ccncc2)O3)cc1 | -3.2
C[C@@H]1CN([C@@H](C)CO)C(=O)c2cc(C#CCc3ccccc3)cnc2O[C@@H]1CN(C)CC1CCOCC1 | 0.5
